Source: the supplement of paper PMC11732987, “Enantioselective OTUD7B fragment discovery through chemoproteomics screening and high-throughput optimisation” (Communications Chemistry, 2025)

How the values were obtained:
Assay in all cases: log2 ratio of Biotin-Ahx-Ub-VS probe labelling (fragment/DMSO); higher = less target engagement (more negative = stronger competition), active = hit call of the paper (q ≤ 0.05, log2 ratio ≤ -1)
Conditions in all cases: compound concentration: 200 uM; treatment time: 3 h
[1] = target: T1, OTUD6B (UniProt Q8N6M0)
T1 sequence (whole entry): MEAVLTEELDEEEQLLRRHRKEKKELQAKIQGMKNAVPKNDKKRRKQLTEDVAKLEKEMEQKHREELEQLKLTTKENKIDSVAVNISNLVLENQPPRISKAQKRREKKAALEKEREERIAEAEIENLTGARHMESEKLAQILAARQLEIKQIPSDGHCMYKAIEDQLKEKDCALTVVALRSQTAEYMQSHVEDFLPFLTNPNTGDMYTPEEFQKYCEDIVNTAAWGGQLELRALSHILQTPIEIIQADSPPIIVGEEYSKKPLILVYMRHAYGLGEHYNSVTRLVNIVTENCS
Method in brief: (§1)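 Lysate from HEK293T cells, 495 µg per sample in Tris/CHAPS/IGEPAL buffer with protease inhibitors, was treated for 3 h in triplicate with fragment at 200 µM or vehicle. Biotin-Ahx-Ub-VS was next added at 0.5 µM final for 1 h. The labelled DUBs were enriched with NeutrAvidin, digested with LysC and trypsin, and run by diaPASEF LC-MS/MS, with values given as average log2 fragment/vehicle ratios by unpaired t-test on global-median-normalised Spectronaut quantities of proteins with ≥2 unique peptides.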

[2] = target: T2, OTUD7B (UniProt Q6GQQ9)
T2 sequence (whole entry): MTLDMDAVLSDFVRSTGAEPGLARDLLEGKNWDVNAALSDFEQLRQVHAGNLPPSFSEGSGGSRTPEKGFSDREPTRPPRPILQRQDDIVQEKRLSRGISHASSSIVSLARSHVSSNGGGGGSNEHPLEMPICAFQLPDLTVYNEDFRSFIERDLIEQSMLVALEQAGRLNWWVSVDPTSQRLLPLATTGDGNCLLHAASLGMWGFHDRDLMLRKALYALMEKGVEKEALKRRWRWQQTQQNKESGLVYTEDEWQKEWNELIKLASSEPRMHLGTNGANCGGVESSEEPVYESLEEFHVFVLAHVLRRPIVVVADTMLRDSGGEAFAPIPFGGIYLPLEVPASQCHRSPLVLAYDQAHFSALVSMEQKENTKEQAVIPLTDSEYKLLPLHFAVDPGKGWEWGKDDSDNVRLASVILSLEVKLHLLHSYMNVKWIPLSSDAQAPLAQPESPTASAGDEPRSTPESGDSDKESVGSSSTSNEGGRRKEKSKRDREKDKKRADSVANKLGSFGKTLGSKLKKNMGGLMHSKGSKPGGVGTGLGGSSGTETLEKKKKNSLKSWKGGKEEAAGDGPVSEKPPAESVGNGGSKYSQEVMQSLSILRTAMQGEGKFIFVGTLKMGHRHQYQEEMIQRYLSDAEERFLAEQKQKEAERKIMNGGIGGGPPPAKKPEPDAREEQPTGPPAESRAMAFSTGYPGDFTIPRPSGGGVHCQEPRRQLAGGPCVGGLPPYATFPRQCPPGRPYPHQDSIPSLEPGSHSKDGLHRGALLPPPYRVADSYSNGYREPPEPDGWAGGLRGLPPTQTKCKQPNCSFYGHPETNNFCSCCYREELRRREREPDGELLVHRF
Method in brief: as §1

[3] = target: PRPF8 (UniProt Q6P2Q9)
Method in brief: as §1

[4] = target: T3, PSMD7 (UniProt P51665)
T3 sequence (whole entry): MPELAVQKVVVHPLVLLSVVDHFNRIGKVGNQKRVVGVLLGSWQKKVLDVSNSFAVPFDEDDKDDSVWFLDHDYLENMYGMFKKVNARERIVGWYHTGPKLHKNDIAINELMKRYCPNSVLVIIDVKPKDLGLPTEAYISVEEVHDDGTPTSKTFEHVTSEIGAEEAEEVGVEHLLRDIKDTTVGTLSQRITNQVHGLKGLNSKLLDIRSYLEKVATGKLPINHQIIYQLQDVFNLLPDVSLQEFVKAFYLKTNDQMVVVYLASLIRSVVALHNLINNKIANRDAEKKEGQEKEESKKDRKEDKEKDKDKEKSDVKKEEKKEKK
Method in brief: as §1

[5] = target: UCHL1 (UniProt P09936)
UCHL1, sequence (P09936 whole entry, looked up): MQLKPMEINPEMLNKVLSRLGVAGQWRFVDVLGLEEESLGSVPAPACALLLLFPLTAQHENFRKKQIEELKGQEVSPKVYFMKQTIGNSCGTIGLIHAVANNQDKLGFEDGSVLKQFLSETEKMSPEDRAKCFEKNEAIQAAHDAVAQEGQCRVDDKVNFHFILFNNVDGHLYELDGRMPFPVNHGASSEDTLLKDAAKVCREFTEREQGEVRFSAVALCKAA
Method in brief: as §1

[6] = target: T4, UCHL3 (UniProt P15374)
T4 sequence (whole entry): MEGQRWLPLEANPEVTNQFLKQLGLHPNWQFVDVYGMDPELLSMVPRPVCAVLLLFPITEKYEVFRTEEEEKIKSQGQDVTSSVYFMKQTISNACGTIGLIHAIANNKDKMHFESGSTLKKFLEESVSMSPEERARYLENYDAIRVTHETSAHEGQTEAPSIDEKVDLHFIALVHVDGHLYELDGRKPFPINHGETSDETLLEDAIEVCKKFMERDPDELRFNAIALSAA
Method in brief: as §1

[7] = target: T5, UCHL5 (UniProt Q9Y5K5)
T5 sequence (whole entry): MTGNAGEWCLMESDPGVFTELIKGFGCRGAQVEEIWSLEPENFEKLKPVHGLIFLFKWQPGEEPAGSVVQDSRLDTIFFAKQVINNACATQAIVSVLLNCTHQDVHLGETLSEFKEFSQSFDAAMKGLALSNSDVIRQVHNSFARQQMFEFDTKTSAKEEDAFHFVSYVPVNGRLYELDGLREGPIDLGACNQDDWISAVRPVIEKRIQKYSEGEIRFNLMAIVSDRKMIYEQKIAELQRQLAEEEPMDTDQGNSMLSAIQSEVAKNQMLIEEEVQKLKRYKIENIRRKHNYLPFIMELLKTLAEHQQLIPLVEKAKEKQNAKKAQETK
Method in brief: as §1

[8] = target: USP10 (UniProt Q14694)
USP10, sequence (Q14694 whole entry): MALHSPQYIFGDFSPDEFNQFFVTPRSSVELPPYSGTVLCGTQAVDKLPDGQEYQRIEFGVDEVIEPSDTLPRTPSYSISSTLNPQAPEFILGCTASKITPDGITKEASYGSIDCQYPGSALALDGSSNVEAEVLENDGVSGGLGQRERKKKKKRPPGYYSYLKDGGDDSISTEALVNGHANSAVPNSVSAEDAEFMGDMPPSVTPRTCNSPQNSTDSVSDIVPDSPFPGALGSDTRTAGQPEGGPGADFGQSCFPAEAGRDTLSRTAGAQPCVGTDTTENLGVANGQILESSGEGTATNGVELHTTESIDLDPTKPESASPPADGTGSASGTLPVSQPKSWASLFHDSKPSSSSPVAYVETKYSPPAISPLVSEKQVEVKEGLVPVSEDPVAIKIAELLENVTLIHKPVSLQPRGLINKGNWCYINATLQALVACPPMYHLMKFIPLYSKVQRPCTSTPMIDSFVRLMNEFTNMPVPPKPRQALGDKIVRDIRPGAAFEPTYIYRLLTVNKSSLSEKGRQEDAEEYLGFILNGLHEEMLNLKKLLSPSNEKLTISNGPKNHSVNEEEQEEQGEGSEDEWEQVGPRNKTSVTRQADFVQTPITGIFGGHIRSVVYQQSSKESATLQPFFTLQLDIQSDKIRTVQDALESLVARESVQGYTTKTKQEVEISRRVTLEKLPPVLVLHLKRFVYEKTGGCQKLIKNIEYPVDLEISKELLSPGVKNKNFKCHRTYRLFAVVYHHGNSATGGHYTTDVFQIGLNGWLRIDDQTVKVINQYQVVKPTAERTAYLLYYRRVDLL
Method in brief: as §1

[9] = target: T6, USP15 (UniProt Q9Y4E8)
T6 sequence (whole entry): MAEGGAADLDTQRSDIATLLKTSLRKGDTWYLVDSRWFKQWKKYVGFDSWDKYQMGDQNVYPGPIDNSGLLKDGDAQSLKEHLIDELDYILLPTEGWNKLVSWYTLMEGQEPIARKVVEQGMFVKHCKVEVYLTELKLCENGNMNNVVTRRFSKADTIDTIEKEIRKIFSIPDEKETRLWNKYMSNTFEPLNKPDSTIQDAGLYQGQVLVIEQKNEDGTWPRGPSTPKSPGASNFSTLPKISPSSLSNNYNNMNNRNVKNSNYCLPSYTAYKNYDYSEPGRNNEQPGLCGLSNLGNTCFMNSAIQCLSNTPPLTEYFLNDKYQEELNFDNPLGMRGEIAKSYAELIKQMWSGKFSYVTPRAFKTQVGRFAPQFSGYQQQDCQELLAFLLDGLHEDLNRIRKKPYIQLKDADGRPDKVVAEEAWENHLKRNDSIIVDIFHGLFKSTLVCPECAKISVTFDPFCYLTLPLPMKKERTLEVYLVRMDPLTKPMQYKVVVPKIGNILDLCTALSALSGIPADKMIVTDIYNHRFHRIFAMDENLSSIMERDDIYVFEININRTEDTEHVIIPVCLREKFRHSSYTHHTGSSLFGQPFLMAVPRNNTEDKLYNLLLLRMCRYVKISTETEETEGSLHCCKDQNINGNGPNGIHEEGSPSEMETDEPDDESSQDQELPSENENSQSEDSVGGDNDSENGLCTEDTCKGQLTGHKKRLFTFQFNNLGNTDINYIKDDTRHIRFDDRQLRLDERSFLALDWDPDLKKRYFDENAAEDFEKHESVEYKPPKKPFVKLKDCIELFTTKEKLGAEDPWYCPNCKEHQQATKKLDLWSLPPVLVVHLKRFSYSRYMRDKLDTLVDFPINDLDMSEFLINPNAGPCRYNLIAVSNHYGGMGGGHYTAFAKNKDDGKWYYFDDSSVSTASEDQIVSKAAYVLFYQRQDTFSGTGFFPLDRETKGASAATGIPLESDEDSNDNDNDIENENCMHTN
Method in brief: as §1

[10] = target: USP16 (UniProt Q9Y5T5)
USP16, sequence (Q9Y5T5 whole entry, looked up): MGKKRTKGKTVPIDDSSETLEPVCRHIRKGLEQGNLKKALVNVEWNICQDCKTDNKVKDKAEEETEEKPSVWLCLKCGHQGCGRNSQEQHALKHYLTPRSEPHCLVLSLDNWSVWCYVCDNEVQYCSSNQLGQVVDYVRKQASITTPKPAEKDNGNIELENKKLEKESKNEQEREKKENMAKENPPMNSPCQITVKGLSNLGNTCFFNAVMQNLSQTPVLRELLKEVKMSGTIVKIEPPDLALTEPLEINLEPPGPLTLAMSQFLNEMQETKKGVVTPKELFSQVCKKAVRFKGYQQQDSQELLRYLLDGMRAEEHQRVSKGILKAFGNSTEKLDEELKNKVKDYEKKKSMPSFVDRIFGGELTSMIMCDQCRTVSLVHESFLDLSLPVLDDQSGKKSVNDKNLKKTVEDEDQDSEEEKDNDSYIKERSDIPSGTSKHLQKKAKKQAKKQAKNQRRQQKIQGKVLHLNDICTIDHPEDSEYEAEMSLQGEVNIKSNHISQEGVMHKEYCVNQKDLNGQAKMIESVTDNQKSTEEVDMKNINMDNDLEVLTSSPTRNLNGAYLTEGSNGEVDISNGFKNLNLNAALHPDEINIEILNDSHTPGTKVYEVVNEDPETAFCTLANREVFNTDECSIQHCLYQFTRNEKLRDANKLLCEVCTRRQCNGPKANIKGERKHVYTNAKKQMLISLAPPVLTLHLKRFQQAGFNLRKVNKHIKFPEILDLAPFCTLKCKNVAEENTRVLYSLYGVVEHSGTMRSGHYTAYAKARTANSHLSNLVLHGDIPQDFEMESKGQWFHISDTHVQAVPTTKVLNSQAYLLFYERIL
Method in brief: as §1

Measured: log2 ratio of Biotin-Ahx-Ub-VS probe labelling

O=C(CCl)N1CCN(c2nc3ccccc3o2)CC1
inactive: [1] -0.147 | [2] -0.25 | [3] 0.299 | [4] -0.247 | [6] -0.125 | [7] -0.319 | [8] -0.131 | [9] -0.407 | [10] -0.379
active: [5] -1.49
